Source: PubChem BioAssay (National Center for Advancing Translational Sciences (NCATS))
TbPYK inhibitor = qHTS of Trypanosoma Brucei Inhibitors | hit rate 0.12% among 410,000 | pyruvate kinase (Trypanosoma brucei), Q57TT1 | AID 624173, 2012 | TbPYK enzyme, Kinase-Glo Plus ATP luminescence, 45 min | Potency, µM (doses to about 76.8 µM), without a hit: at the top dose activity, negative = inhibition, most hits filed as inhibitors; note: potency is the fitted concentration of half-maximal effect; % is set by controls: 0 for no effect and ±100 for the full control effect; nearly all actives have a fitted effect of over 50% in size
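T. brucei PYK with substrate was exposed to pin-transferred compounds across a concentration series, then started with 130 uM ADP (final). After 45 min at room temperature, Kinase-Glo Plus luminescence was read, normalized and curve-fitted.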
Cycloheximide cs = Cycloheximide Counterscreen for Small Molecule Inhibitors of Shiga Toxin | cell reporter, cycloheximide protein synthesis inhibition counterscreen | max response, % | hit rate 12% among 300,000; in the data active = max response mostly above about 13%, no sharp cut-off; inactive = mostly below about 14%; note: read at 38.3 µM for the half of the compounds with a filed dose; 0% is about no effect
Giardia FBPA inh = qHTS Assay for Inhibitors of Fructose-1,6-bisphosphate Aldolase from Giardia Lamblia | A8B2U2 | purified Giardia FBPA | Potency, µM (highest dose often 59.6 µM), for inactives: at the top dose activity, negative = inhibition, actives largely listed as inhibitors | hit rate 0.71% among 290,000; note: potency is the fitted concentration of half-maximal effect; % is set by controls: 0 for no effect and ±100 for the full control effect; nearly all actives have a fitted effect of over 55% in size
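Giardia FBPA (40 nM reagent) was preincubated 10 min at RT with compound (up to 57.5 uM final), then substrate plus GAPDH/TPI/NAD/arsenate coupling system with diaphorase/resazurin was added; resorufin fluorescence (525/598 nm) was read after 20 min.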
LmPK inhibitor = qHTS Assay for Inhibitors of Leishmania Mexicana Pyruvate Kinase (LmPK); hit rate 0.37% among 290,000; purified LmPK, Kinase-Glo ATP luminescence, 1 h; Q27686; Potency, µM (highest dose often 57.5 µM), inactives show at the highest dose activity change, negative = inhibition, actives largely listed as inhibitors; note: potency is the fitted concentration of half-maximal effect; % is set by controls: 0 for no effect and ±100 for the full control effect
Target sequence (Q27686 whole entry, looked up): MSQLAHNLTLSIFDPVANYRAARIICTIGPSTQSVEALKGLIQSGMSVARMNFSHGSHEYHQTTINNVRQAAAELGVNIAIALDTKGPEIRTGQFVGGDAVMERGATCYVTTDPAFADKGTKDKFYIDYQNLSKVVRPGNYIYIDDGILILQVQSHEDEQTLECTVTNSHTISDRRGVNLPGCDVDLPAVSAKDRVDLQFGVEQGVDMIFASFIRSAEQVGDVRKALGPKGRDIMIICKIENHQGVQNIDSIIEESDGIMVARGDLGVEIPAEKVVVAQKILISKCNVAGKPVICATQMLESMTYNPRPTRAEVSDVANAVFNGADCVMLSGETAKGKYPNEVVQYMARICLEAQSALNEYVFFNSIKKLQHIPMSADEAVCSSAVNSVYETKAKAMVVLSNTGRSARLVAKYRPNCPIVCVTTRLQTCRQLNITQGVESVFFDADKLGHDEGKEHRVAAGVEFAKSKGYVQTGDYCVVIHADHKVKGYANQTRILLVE
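qHTS format; LmPK 0.1 nM; substrates PEP 0.5 mM and ADP 0.1 mM. One-hour room-temperature incubation, then coupled luciferase luminescence; 0.5 nM enzyme wells mark activation.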
RE007 growth inh = qHTS Assay for Inhibitors of the HIV-1 protein Vpr | S. pombe RE007 Vpr strain, BacTiter-Glo ATP luminescence, 24 h | Potency, µM (titrated, usually from 92.2 µM), without a hit: top-dose activity change, negative = less growth, usual class: inhibitors | hit rate 0.21% among 360,000; active = well fitted falling curve with a large enough effect; inconclusive = small, poorly fitted or top-dose-only effect; inactive = no such curve, though single readings can be large or run the other way; note: potency is the fitted concentration of half-maximal effect; % is set by controls: 0 for no effect and ±100 for the full control effect; nearly all actives have a fitted effect of over 50% in size
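Fission yeast RE007 carrying one integrated HIV-1 vpr copy, seeded at OD 0.01 in PMG+AL medium with 23 nL pinned compound. Grown 24 h at 30 degrees; viability read by BacTiter-Glo luminescence after 5 min.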
Shiga inhibitor = A qHTS for Small Molecule Inhibitors of Shiga Toxin; AID 2315, 2010; inhibition, % at 38.7 µM; Vero cells, Shiga toxin protein synthesis inhibition reporter; hit rate 9.2% among 290,000; in the data active = inhibition mostly above about 28%, no sharp cut-off; inactive = mostly below about 43%; note: 0% is about no effect
* = called active by the depositor. The full list was thinned out, with hits kept by preference. Unless noted, calls come from the whole dose curve; as a rule, active = well fitted curve in the direction sought with a large enough effect; inconclusive = small, poorly fitted or top-dose-only effect, or another doubt; inactive = no such curve, though single readings can be large; an effect the other way counts as inactive or inconclusive.

How did CCC(=O)c1ccc2c(c1)OCCO2 do in these assays?
TbPYK inhibitor: 0%; Cycloheximide cs: 13*; Giardia FBPA inh: 2%; LmPK inhibitor: -5%; RE007 growth inh: -5%; Shiga inhibitor: 33

Results for COc1ccccc1OC(C)C(=O)N(Cc1ccco1)C1CCS(=O)(=O)C1 (stereo unspecified) ?
TbPYK inhibitor: 6%; Cycloheximide cs: 14*; Giardia FBPA inh: -25%; LmPK inhibitor: -7%; RE007 growth inh: 1%; Shiga inhibitor: 25*

How did CCCC(=O)Nc1nnc2n1CCS2 do in these assays?
TbPYK inhibitor: -4%

Results for Cc1ccc(CSc2nc(N)cc(N)n2)cc1 ?
TbPYK inhibitor: 2%; Cycloheximide cs: 25*; Giardia FBPA inh: 0%; LmPK inhibitor: 0%; RE007 growth inh: 1%

Results for CC(C)COc1ccc(C(=O)Nc2ccc(SC(F)F)cc2)cc1 ?
TbPYK inhibitor: -6%; Cycloheximide cs: 24*; Giardia FBPA inh: 4%; LmPK inhibitor: 1%; RE007 growth inh: -8%; Shiga inhibitor: 39

What do the screens show for `O=C(Cn1nnc(-c2ccccc2)n1)N1CCCCC1`?
TbPYK inhibitor: 0%; Cycloheximide cs: 38*; Giardia FBPA inh: 2%; LmPK inhibitor: 6%; RE007 growth inh: -4%; Shiga inhibitor: 47*

How did Cc1cc(C(=O)Nc2ccc3c(c2)OCCO3)c(C)o1 do in these assays?
TbPYK inhibitor: -8%; Cycloheximide cs: 28*; Giardia FBPA inh: -5%; LmPK inhibitor: inconclusive; RE007 growth inh: -15%; Shiga inhibitor: 68*

How did CN1CCN(C(=O)c2cc(-c3ccccc3)on2)CC1 do in these assays?
TbPYK inhibitor: 4%; Cycloheximide cs: 38*; Giardia FBPA inh: 1%; LmPK inhibitor: -4%; RE007 growth inh: -1%; Shiga inhibitor: 109*

How did COc1ccc(C(=O)Nc2ccccc2C(=O)NCc2ccco2)cc1OC do in these assays?
TbPYK inhibitor: -5%; Cycloheximide cs: -2; Giardia FBPA inh: -1%; LmPK inhibitor: 13%; RE007 growth inh: -3%; Shiga inhibitor: -3

How did Cc1ccc(-c2nc3ccccc3n2C)o1 do in these assays?
TbPYK inhibitor: inconclusive; Cycloheximide cs: 57*; Giardia FBPA inh: -5%; LmPK inhibitor: 14µM*; RE007 growth inh: 40µM*; Shiga inhibitor: 74*

How did CCCOc1ccc(Cn2c(=O)sc3ccccc32)cc1 do in these assays?
TbPYK inhibitor: -3%

How did O=C(O)CCC(=O)N1CCC(n2nnc3cc(C(F)(F)F)ccc32)CC1 do in these assays?
TbPYK inhibitor: -2%; Cycloheximide cs: -2; Giardia FBPA inh: 1%; LmPK inhibitor: 1%; RE007 growth inh: 8%; Shiga inhibitor: -6

Results for C[C@H](CO)N1C[C@H](C)[C@@H](CN(C)S(C)(=O)=O)Oc2c(NC(=O)C3CC3)cccc2C1=O ?
TbPYK inhibitor: -15%; RE007 growth inh: 4%

Results for CSc1nnc(-c2ccccc2SC)o1 ?
TbPYK inhibitor: -3%; Cycloheximide cs: 1; Giardia FBPA inh: -2%; LmPK inhibitor: -6%; RE007 growth inh: -7%; Shiga inhibitor: 36

What do the screens show for `O=C1c2ccccc2C(=O)N1c1ccc(Cl)cc1`?
Cycloheximide cs: 10; Giardia FBPA inh: 1%; LmPK inhibitor: -7%; Shiga inhibitor: -11

Results for COc1cc(C2NC(=O)C(C#N)=C(S)N2c2ccc(C)cc2)ccc1OC(C)C (stereo unspecified) ?
TbPYK inhibitor: 0%; Cycloheximide cs: 11*; Giardia FBPA inh: -26%; LmPK inhibitor: -2%; RE007 growth inh: -12%; Shiga inhibitor: 78*

Results for O=[N+]([O-])c1ccc2nn(Cc3ccccc3)cc2c1 ?
TbPYK inhibitor: 1%; Cycloheximide cs: 1; Giardia FBPA inh: 5%; LmPK inhibitor: 1%; RE007 growth inh: -14%; Shiga inhibitor: 19

Results for COc1cc(OC)cc(C(=O)NNC(=O)CCNS(=O)(=O)c2ccc(Br)cc2)c1 ?
TbPYK inhibitor: 2%; RE007 growth inh: 12%

How did Nc1ccc2c(c1)oc1ccccc12 do in these assays?
TbPYK inhibitor: 6%; Cycloheximide cs: 27*; Giardia FBPA inh: 0%; LmPK inhibitor: -4%; RE007 growth inh: inconclusive; Shiga inhibitor: 50*

Results for Cc1ccc(NC(=O)Cn2c(=O)n(CC3CCC(C(=O)NC(C)C)CC3)c(=O)c3sccc32)cc1 (stereo unspecified) ?
TbPYK inhibitor: -17%

What do the screens show for `O=C(CO/N=C1\CCCc2nonc21)Nc1ccccc1Cl`?
TbPYK inhibitor: -1%; Cycloheximide cs: 10; Giardia FBPA inh: 4%; LmPK inhibitor: -2%; RE007 growth inh: -13%; Shiga inhibitor: 18

How did O=C(N1CCOCC1)N1CCN(CC(O)COc2ccc3ccccc3c2)CC1 (stereo unspecified) do in these assays?
TbPYK inhibitor: -1%; Cycloheximide cs: -1; Giardia FBPA inh: 6%; LmPK inhibitor: 2%; RE007 growth inh: 4%; Shiga inhibitor: -16

Results for COc1ccc(C(=O)Nc2ccc3c(c2)OCCO3)cc1S(=O)(=O)N1CCOCC1 ?
TbPYK inhibitor: -1%; RE007 growth inh: -22%

How did CC(C)Nc1cc(C(C)(C)C)nc2c(-c3ccccc3)cnn12 do in these assays?
TbPYK inhibitor: 4%; Cycloheximide cs: 55*; Giardia FBPA inh: 1%; LmPK inhibitor: -1%; RE007 growth inh: -20%; Shiga inhibitor: 151*

How did Cc1cccc(-c2cc3nc4c(c(NCc5ccco5)n3n2)CCCC4)c1 do in these assays?
TbPYK inhibitor: 6%; Cycloheximide cs: 57*; Giardia FBPA inh: -7%; LmPK inhibitor: 0%; RE007 growth inh: 0%; Shiga inhibitor: 126*

How did CCn1nnc(NC(=O)c2ccc(Br)o2)n1 do in these assays?
TbPYK inhibitor: 0%; Cycloheximide cs: 4; Giardia FBPA inh: 1%; LmPK inhibitor: -7%; RE007 growth inh: -14%; Shiga inhibitor: 27

What do the screens show for `O=C(COC(=O)C1CCN(S(=O)(=O)c2ccccc2)CC1)NCCc1ccccc1`?
TbPYK inhibitor: -2%; RE007 growth inh: 2%

How did Nn1c(SCc2ccc(Br)cc2)nnc1-c1ccccn1 do in these assays?
TbPYK inhibitor: -3%; Cycloheximide cs: -3; Giardia FBPA inh: 6%; LmPK inhibitor: -4%; RE007 growth inh: 9%; Shiga inhibitor: -6
